Assay results as given in the supplement of paper PMC9694430.

Legend:
Assay in all cases: thermal shift delta Tm vs DMSO control; higher = stronger stabilization (binding)
Conditions in all cases: 12.5 µM; protein concentration 2 µM
[1] = tested on: LOC_OS02G45750-cb003
Outline: (§1)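 Heating from 25°C to 95°C at 0.05°C/s, fluorescence was recorded for 19.5 μl wells of 2 μM E. coli-expressed, purified rice kinase domain in 100 mM potassium phosphate pH 7.5, 150 mM NaCl, 10% glycerol and 5 × SYPRO Orange with compound in DMSO. Boltzmann fits gave melting temperatures for this differential scanning fluorimetry assay. The shift reported is the mean of three replicates against the DMSO-only protein.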

[2] = tested on: LOC_OS02G54510-cb004
Outline: as §1

[3] = tested on: LOC_OS03G04050-cb001
Outline: as §1

[4] = tested on: LOC_OS03G12390-cb001
Outline: as §1

[5] = tested on: LOC_OS03G27990-cb004
Outline: as §1

[6] = tested on: LOC_OS03G50450-cb001
Outline: as §1

[7] = tested on: LOC_OS03G50810-cb003
Outline: as §1

[8] = tested on: LOC_OS04G35114-cb001
Outline: as §1

[9] = tested on: T1, LOC_OS04G38480-cb003
T1 sequence (whole entry): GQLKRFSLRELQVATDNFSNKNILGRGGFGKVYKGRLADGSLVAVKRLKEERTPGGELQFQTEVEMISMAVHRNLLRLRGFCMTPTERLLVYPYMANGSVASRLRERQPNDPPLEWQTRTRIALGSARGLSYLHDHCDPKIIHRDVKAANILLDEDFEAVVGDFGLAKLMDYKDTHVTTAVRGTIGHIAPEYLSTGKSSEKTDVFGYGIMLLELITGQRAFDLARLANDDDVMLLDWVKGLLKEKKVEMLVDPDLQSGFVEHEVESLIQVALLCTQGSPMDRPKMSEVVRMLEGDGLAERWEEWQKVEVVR
Outline: as §1

[10] = tested on: T2, LOC_OS04G41100-cb001
T2 sequence (whole entry): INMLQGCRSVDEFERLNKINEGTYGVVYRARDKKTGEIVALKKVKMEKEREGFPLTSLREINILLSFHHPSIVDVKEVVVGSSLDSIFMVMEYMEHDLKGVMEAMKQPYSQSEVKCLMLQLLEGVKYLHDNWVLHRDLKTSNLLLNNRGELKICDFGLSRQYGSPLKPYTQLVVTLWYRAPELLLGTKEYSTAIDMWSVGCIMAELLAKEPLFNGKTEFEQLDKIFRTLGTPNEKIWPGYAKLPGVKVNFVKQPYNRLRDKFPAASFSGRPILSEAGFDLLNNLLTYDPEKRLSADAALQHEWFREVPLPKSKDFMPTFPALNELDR
Outline: as §1

[11] = tested on: LOC_OS04G57630-cb004
Outline: as §1

[12] = tested on: LOC_OS05G07850-cb002
Outline: as §1

[13] = tested on: LOC_OS05G16824-cb004
Outline: as §1

[14] = tested on: LOC_OS05G28520-cb001
Outline: as §1

[15] = tested on: LOC_OS05G30820-cb001
Outline: as §1

[16] = tested on: LOC_OS05G43570-cb004
Outline: as §1

[17] = tested on: LOC_OS06G16330-cb003
Outline: as §1

[18] = tested on: T3, LOC_OS06G22820-cb001
T3 sequence (whole entry): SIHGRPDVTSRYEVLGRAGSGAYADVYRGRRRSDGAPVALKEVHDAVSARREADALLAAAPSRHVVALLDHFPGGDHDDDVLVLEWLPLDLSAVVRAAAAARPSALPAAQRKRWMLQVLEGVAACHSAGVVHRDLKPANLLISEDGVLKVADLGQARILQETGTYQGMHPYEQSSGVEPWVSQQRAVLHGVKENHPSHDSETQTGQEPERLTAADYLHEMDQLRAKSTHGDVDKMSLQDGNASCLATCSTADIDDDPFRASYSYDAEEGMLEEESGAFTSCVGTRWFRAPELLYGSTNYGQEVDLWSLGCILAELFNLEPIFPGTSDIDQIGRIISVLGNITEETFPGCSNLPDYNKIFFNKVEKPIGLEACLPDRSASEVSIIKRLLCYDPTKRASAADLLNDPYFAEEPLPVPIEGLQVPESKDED
Outline: as §1

[19] = tested on: LOC_OS07G06570-cb004
Outline: as §1

[20] = tested on: LOC_OS07G07230-cb001
Outline: as §1
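Note: purified Escherichia coli-expressed rice kinase domain construct.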

Sequence of LOC_OS06G16330-cb003 (as listed by the source): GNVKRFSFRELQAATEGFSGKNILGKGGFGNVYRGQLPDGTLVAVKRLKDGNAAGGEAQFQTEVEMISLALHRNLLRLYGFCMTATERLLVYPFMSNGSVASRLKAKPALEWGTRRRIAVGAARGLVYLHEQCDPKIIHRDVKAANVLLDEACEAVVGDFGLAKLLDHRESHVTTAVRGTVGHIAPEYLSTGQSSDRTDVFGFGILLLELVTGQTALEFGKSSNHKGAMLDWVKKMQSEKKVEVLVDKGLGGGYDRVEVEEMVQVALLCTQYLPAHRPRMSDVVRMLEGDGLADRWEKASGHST

SMILES	thermal shift delta Tm [1] [°C]	thermal shift delta Tm [2] [°C]	thermal shift delta Tm [3] [°C]	thermal shift delta Tm [4] [°C]	thermal shift delta Tm [5] [°C]	thermal shift delta Tm [6] [°C]	thermal shift delta Tm [7] [°C]	thermal shift delta Tm [8] [°C]	thermal shift delta Tm [9] [°C]	thermal shift delta Tm [10] [°C]	thermal shift delta Tm [11] [°C]	thermal shift delta Tm [12] [°C]	thermal shift delta Tm [13] [°C]	thermal shift delta Tm [14] [°C]	thermal shift delta Tm [15] [°C]	thermal shift delta Tm [16] [°C]	thermal shift delta Tm [17] [°C]	thermal shift delta Tm [18] [°C]	thermal shift delta Tm [19] [°C]	thermal shift delta Tm [20] [°C]
C[C@@H](NC(=O)c1ncnc(N)c1Cl)c1ncc(C(=O)Nc2cc(C(F)(F)F)c(Cl)cn2)s1	0.64	6.43	0.36	0.49	0.28	0.42	-0.01	0.39	0.76	0.71	0.51	4.01	-2.64	1.62	0.73	0.28	0.58	0.53	1.4	0.05
Nc1ncnc2n[nH]c(Nc3ccc(F)cc3)c12	4.8	0.26	0.25	2.15	3.38	0.1	0.92	5.47	0.62	0.32	-0.19	8.51	1.59	0.61	0.77	0.52	2.45	0.73	1.75	0.82
COCC(=O)NC/C=C/c1ccc2ncnc(Nc3ccc(Oc4ccc(C)nc4)c(C)c3)c2c1	0.33	-0.01	0.28	-0.25	-0.01	-0.22	-0.16	1.94	0.14	0.5	0.08	3.11	-4.84	-0.02	0.4	0.04	0.23	0.59	0.41	0.08
O=c1c(O)c(-c2cc(O)c(O)c(O)c2)oc2cc(O)cc(O)c12 [Myricetin]	0.6	-0.42	1.12	1.2	1.89	2.61	-0.73	2.51	3.89	0.92	0.92	4.43	1.57	0.55	0.97	1.55	6.62	1.33	-1.03	0.47
C=CC(=O)N1CCC(Oc2cc3c(Nc4ccc(Cl)c(Cl)c4F)ncnc3cc2OC)CC1 [Poziotinib (HM781-36B)]	2.04	1.05	0	3.61	0.49	1.57	0.16	4.23	1.12	0.18	0.32	4.97	-0.85	0.58	0.44	0.15	8.31	0.44	0.72	0.28
C=CC(=O)Nc1cccc(Nc2nc(Nc3ccc(NC4CN(CCF)C4)cc3OC)ncc2C(F)(F)F)c1	0.83	0.67	0.56	8.48	0.5	0.39	1.26	0.98	0.06	0.29	0.41	6.71	1.25	0.72	0.43	0.24	-0.88	0.16	1.07	0.62
CC(C)(C)c1nc(-c2cccc(NS(=O)(=O)c3c(F)cccc3F)c2F)c(-c2ccnc(N)n2)s1	2.7	2.41	0.43	0.52	0.49	1.42	1.63	2.09	2.46	2.47	1.63	9.38	8.29	0.83	3.66	0.62	3.39	0.62	0.8	0.6
O=C(NOCC(O)CO)c1cc(Br)c(F)c(F)c1Nc1ccc(I)cc1F (stereo not given)	-0.49	-0.06	0.63	0.93	0.15	0.19	0.19	0.09	1.04	3.8	0.44	0.69	0.91	0.42	0.68	0.96	0.65	1.13	1.14	-0.63
CNC(=O)c1cc(Oc2ccc3nc(N[C@@H]4CCCC[C@H]4O)sc3c2)ccn1	0.99	-0.11	0.37	0.22	0.15	0.65	0.6	0.24	1.59	0.59	0.41	0.33	2.01	0.77	0.47	0.57	0.27	0.57	0.18	0
Nc1nc(N)c(N=O)c(OCC2CCCCC2)n1	0.64	0.21	0.46	3.99	2.79	0.35	0.92	1.13	1.28	0.59	0.27	8.06	1.8	0.61	0.8	0.23	2.17	0.95	1.43	-0.02
Cc1cc(Nc2cc(CN3CCOCC3)c3nc(C)c(Cc4ccc(Cl)cc4F)n3n2)n[nH]1	3.56	3.12	-0.22	1.36	0.01	0.47	4.81	2.03	2.46	3.22	1.33	11.1	6.97	1.47	1.14	0.39	9.97	-0.03	0.22	-0.28
COc1cccc(-c2cc(=O)c3ccccc3o2)c1N	-0.15	0.15	0.23	0.21	0.01	0.16	0.04	0.26	-0.06	0.2	-0.72	0.19	-2.84	0.24	0.41	0.15	-0.2	0.44	0.29	0.35
